In the supplement of paper PMC4466140:

Experiments:
Assay in all cases: SPOT peptide array binding signal intensity (averaged, normalized) (arbitrary units (background-subtracted, floor 0; scale differs between SH3 domains)); higher = stronger binding of the SH3 domain to the peptide
[1] = target: SpBzz1-D2
Outline: (§1)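 Four yeast species supplied the SH3 domains, which were expressed as GST fusions in E. coli BL21(DE3) and purified on glutathione Sepharose. Incubation with cellulose membranes carrying synthetic 15-mer peptides, cysteines exchanged for serines, ran overnight at 4°C at 10 μg/ml in TBS-based blocking buffer. Binding signal is reported as normalized, background-subtracted spot intensity averaged over replicates, in arbitrary units not shared between domains.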

[2] = target: SpCyk3
Outline: as §1

[3] = target: SpHof1
Outline: as §1

[4] = target: SpHof1-2
Outline: as §1

[5] = target: SpHof1-3
Outline: as §1

[6] = target: SpHse1
Outline: as §1

[7] = target: SpLsb1
Outline: as §1

[8] = target: SpLsb4
Outline: as §1

[9] = target: SpMyo1
Outline: as §1

[10] = target: SpNbp2
Outline: as §1

[11] = target: SpPex13
Outline: as §1

[12] = target: SpRvs167
Outline: as §1

[13] = target: SpSla1-D1-D2
Outline: as §1

[14] = target: SpSla1-D3
Outline: as §1

[15] = target: AgAbp1
Outline: as §1

[16] = target: AgBbc1
Outline: as §1

[17] = target: AgBem1-D1
Outline: as §1

[18] = target: AgBzz1-D1
Outline: as §1

[19] = target: AgBzz1-D2
Outline: as §1

[20] = target: AgCyk3
Outline: as §1

[21] = target: AgFus1
Outline: as §1

[22] = target: AgHof1
Outline: as §1

[23] = target: AgHse1
Outline: as §1

[24] = target: AgLsb1
Outline: as §1

[25] = target: AgLsb4
Outline: as §1

[26] = target: AgMyo5
Outline: as §1

[27] = target: AgNbp2
Outline: as §1

[28] = target: AgRvs167
Outline: as §1

[29] = target: AgSho1
Outline: as §1

[30] = target: AgSla1-D1-D2
Outline: as §1

[31] = target: AgSla1-D3
Outline: as §1

[32] = target: CaAbp1-D1
Outline: as §1

[33] = target: CaAbp1-D2
Outline: as §1

[34] = target: CaBbc1
Outline: as §1

[35] = target: CaBem1-D1
Outline: as §1

[36] = target: CaBzz1-D1
Outline: as §1

[37] = target: CaBzz1-D2
Outline: as §1

[38] = target: CaCyk3
Outline: as §1

[39] = target: CaFus1
Outline: as §1

[40] = target: CaHof1
Outline: as §1

[41] = target: CaHse1
Outline: as §1

[42] = target: CaLsb1
Outline: as §1

[43] = target: CaLsb4
Outline: as §1

[44] = target: CaMyo5
Outline: as §1

[45] = target: CaNbp2
Outline: as §1

[46] = target: CaRvs167
Outline: as §1

[47] = target: CaRvs167-3
Outline: as §1

[48] = target: CaSho1
Outline: as §1

[49] = target: CaSla1-D1-D2
Outline: as §1

[50] = target: CaSla1-D3
Outline: as §1

[51] = target: ScAbp1
Outline: as §1

[52] = target: ScBbc1
Outline: as §1

[53] = target: ScBem1-D1
Outline: as §1

[54] = target: ScBzz1-D1
Outline: as §1

[55] = target: ScBzz1-D2
Outline: as §1

[56] = target: ScCyk3
Outline: as §1

[57] = target: ScFus1
Outline: as §1

[58] = target: ScHof1
Outline: as §1

[59] = target: ScHse1
Outline: as §1

[60] = target: ScLsb1
Outline: as §1

[61] = target: ScLsb2
Outline: as §1

[62] = target: ScLsb3
Outline: as §1

[63] = target: ScLsb4
Outline: as §1

[64] = target: ScMyo3
Outline: as §1

[65] = target: ScMyo5
Outline: as §1

[66] = target: ScNbp2
Outline: as §1

[67] = target: ScPex13
Outline: as §1

[68] = target: ScRvs167
Outline: as §1

[69] = target: ScSho1
Outline: as §1

[70] = target: ScSla1-D1-D2
Outline: as §1

[71] = target: ScSla1-D3
Outline: as §1

[72] = target: SpAbp1-D1
Outline: as §1

[73] = target: SpBbc1
Outline: as §1

[74] = target: SpBzz1-D1
Outline: as §1

Which “SPOT peptide array binding signal intensity” value [1] does the source give for YSRKKLPVVLSKMTL here?
Its value is 1.5.

What about the “SPOT peptide array binding signal intensity” value [2] of the same binder?
Its value is 4.

What about the “SPOT peptide array binding signal intensity” value [3] of the same binder?
Its value is 76.8.

And the “SPOT peptide array binding signal intensity” value [4]?
The value was 27.2.

What about the “SPOT peptide array binding signal intensity” value [5] of the same binder?
Its value is 295.

What about the “SPOT peptide array binding signal intensity” value [6] of the same binder?
Its value is 77.8.

What about the “SPOT peptide array binding signal intensity” value [7] of the same binder?
Its value is 48.

What about the “SPOT peptide array binding signal intensity” value [8] of the same binder?
The value was 40.5.

And the “SPOT peptide array binding signal intensity” value [9]?
Its value is 6.

And the “SPOT peptide array binding signal intensity” value [10]?
The value was 49.5.

What about the “SPOT peptide array binding signal intensity” value [11] of the same binder?
Its value is 53.

And the “SPOT peptide array binding signal intensity” value [12]?
The value was 8.67.

And the “SPOT peptide array binding signal intensity” value [13]?
The value was 11.5.

And the “SPOT peptide array binding signal intensity” value [14]?
Its value is 41.5.

Which “SPOT peptide array binding signal intensity” value [15] does the source give for FPGKKSPRLPHRNKK here?
The value was 2580.

And the “SPOT peptide array binding signal intensity” value [16]?
Its value is 61.9.

What about the “SPOT peptide array binding signal intensity” value [17] of the same binder?
Its value is 47.5.

And the “SPOT peptide array binding signal intensity” value [18]?
Its value is 50.

And the “SPOT peptide array binding signal intensity” value [19]?
The value was 33.5.

What about the “SPOT peptide array binding signal intensity” value [20] of the same binder?
Its value is at most 0.

And the “SPOT peptide array binding signal intensity” value [21]?
The value was 6.5.

What about the “SPOT peptide array binding signal intensity” value [22] of the same binder?
The value was 35.8.

And the “SPOT peptide array binding signal intensity” value [23]?
The value was 82.5.

What about the “SPOT peptide array binding signal intensity” value [24] of the same binder?
The value was at most 0.

What about the “SPOT peptide array binding signal intensity” value [25] of the same binder?
The value was 1270.

And the “SPOT peptide array binding signal intensity” value [26]?
The value was at most 0.

What about the “SPOT peptide array binding signal intensity” value [27] of the same binder?
Its value is 87.2.

What about the “SPOT peptide array binding signal intensity” value [28] of the same binder?
The value was 12.

And the “SPOT peptide array binding signal intensity” value [29]?
The value was 33.

And the “SPOT peptide array binding signal intensity” value [30]?
Its value is 144.

And the “SPOT peptide array binding signal intensity” value [31]?
The value was 13.5.

And the “SPOT peptide array binding signal intensity” value [32]?
Its value is 2250.

What about the “SPOT peptide array binding signal intensity” value [33] of the same binder?
Its value is 2660.

And the “SPOT peptide array binding signal intensity” value [34]?
Its value is 372.

And the “SPOT peptide array binding signal intensity” value [35]?
Its value is 49.8.

What about the “SPOT peptide array binding signal intensity” value [36] of the same binder?
The value was 167.

What about the “SPOT peptide array binding signal intensity” value [37] of the same binder?
Its value is 126.

And the “SPOT peptide array binding signal intensity” value [38]?
Its value is 4.75.

What about the “SPOT peptide array binding signal intensity” value [39] of the same binder?
The value was 232.

What about the “SPOT peptide array binding signal intensity” value [40] of the same binder?
Its value is at most 0.

What about the “SPOT peptide array binding signal intensity” value [41] of the same binder?
The value was 5.12.

And the “SPOT peptide array binding signal intensity” value [42]?
The value was 0.25.

And the “SPOT peptide array binding signal intensity” value [43]?
Its value is 4250.

And the “SPOT peptide array binding signal intensity” value [44]?
The value was at most 0.

And the “SPOT peptide array binding signal intensity” value [45]?
The value was 216.

And the “SPOT peptide array binding signal intensity” value [46]?
Its value is 247.

And the “SPOT peptide array binding signal intensity” value [47]?
The value was 7.25.

What about the “SPOT peptide array binding signal intensity” value [48] of the same binder?
The value was 152.

And the “SPOT peptide array binding signal intensity” value [49]?
Its value is 332.

What about the “SPOT peptide array binding signal intensity” value [50] of the same binder?
The value was at most 0.

What about the “SPOT peptide array binding signal intensity” value [51] of the same binder?
The value was 918.

And the “SPOT peptide array binding signal intensity” value [52]?
The value was 15.5.

What about the “SPOT peptide array binding signal intensity” value [53] of the same binder?
The value was 7.

And the “SPOT peptide array binding signal intensity” value [54]?
Its value is 9.5.

What about the “SPOT peptide array binding signal intensity” value [55] of the same binder?
The value was 4.25.

What about the “SPOT peptide array binding signal intensity” value [56] of the same binder?
The value was 12.5.

And the “SPOT peptide array binding signal intensity” value [57]?
The value was at most 0.

And the “SPOT peptide array binding signal intensity” value [58]?
The value was at most 0.

What about the “SPOT peptide array binding signal intensity” value [59] of the same binder?
The value was 473.

What about the “SPOT peptide array binding signal intensity” value [60] of the same binder?
Its value is 47.1.

What about the “SPOT peptide array binding signal intensity” value [61] of the same binder?
Its value is 0.5.

What about the “SPOT peptide array binding signal intensity” value [62] of the same binder?
Its value is 3120.

And the “SPOT peptide array binding signal intensity” value [63]?
The value was 1170.

What about the “SPOT peptide array binding signal intensity” value [64] of the same binder?
The value was at most 0.

And the “SPOT peptide array binding signal intensity” value [65]?
Its value is at most 0.

And the “SPOT peptide array binding signal intensity” value [66]?
The value was 186.

What about the “SPOT peptide array binding signal intensity” value [67] of the same binder?
Its value is 393.

And the “SPOT peptide array binding signal intensity” value [68]?
Its value is 714.

And the “SPOT peptide array binding signal intensity” value [69]?
The value was 322.

What about the “SPOT peptide array binding signal intensity” value [70] of the same binder?
Its value is 570.

What about the “SPOT peptide array binding signal intensity” value [71] of the same binder?
The value was 5.25.

And the “SPOT peptide array binding signal intensity” value [72]?
Its value is 756.

And the “SPOT peptide array binding signal intensity” value [73]?
The value was 0.875.

And the “SPOT peptide array binding signal intensity” value [74]?
Its value is 208.

What about the “SPOT peptide array binding signal intensity” value [1] of the same binder?
Its value is 0.125.

What about the “SPOT peptide array binding signal intensity” value [2] of the same binder?
Its value is 1.53e-05.

What about the “SPOT peptide array binding signal intensity” value [3] of the same binder?
The value was 15.2.

What about the “SPOT peptide array binding signal intensity” value [4] of the same binder?
Its value is 19.8.

What about the “SPOT peptide array binding signal intensity” value [5] of the same binder?
The value was 270.

What about the “SPOT peptide array binding signal intensity” value [6] of the same binder?
The value was 142.

And the “SPOT peptide array binding signal intensity” value [7]?
The value was 17.9.

And the “SPOT peptide array binding signal intensity” value [8]?
Its value is 2700.

What about the “SPOT peptide array binding signal intensity” value [9] of the same binder?
The value was 4.25.

What about the “SPOT peptide array binding signal intensity” value [10] of the same binder?
The value was 176.

What about the “SPOT peptide array binding signal intensity” value [11] of the same binder?
Its value is 6.5.

What about the “SPOT peptide array binding signal intensity” value [12] of the same binder?
Its value is 833.

And the “SPOT peptide array binding signal intensity” value [13]?
The value was 5.

And the “SPOT peptide array binding signal intensity” value [14]?
The value was 13.
